Unmarked numbers belong to inactive results. The source made the active and inactive calls. Unless noted, no stated cut-off is given here; in the data, active means inhibition above about 42%; inactive means the rest.

Inhibition data for 25 compounds are collected here from PubChem BioAssay.

Assay [1] is described as follows: StAR promoter reporter inhibitors, counter-screen for LRH-1 inverse agonist project, cell-based, luminescence, high throughput (AID 651611; in the data active means inhibition above about 28%). The following applies: StAR promoter luciferase reporter counterscreen, at 3.6 µM, stronger effect = higher value.
For assay [2], the target named is Nuclear receptor subfamily 5 group A member 2 (Homo sapiens) (UniProt O00482). Kind of assay: LRH-1 (NR5A2) inverse agonists, retest, confirmation, cell-based, luminescence (AID 651613).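 Further: HEK293T cells co-transfected with LRH-1 and StAR promoter luciferase reporter; 0% = vehicle wells and 100% = parental cells lacking receptor.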 The following applies: cell-based LRH-1 luciferase reporter, inverse agonism; at 3.6 µM; stronger effect = higher value.
Chain of Nuclear receptor subfamily 5 group A member 2 (Homo sapiens) (O00482 whole entry, looked up): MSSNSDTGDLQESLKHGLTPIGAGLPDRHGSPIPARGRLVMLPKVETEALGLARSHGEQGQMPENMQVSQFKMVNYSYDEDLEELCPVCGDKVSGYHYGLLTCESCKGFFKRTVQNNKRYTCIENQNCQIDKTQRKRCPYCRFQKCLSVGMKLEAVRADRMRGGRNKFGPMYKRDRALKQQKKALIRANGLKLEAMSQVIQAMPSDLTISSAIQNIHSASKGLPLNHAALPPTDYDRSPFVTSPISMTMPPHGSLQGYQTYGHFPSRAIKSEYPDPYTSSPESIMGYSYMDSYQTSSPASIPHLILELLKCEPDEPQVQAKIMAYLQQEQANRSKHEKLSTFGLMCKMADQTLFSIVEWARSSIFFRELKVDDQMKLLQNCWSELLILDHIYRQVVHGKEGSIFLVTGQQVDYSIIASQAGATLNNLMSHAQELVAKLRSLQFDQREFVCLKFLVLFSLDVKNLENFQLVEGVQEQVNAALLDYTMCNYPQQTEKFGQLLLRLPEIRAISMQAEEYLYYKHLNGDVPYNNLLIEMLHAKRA
In assay [3] the target is Steroidogenic factor 1 (Homo sapiens) (UniProt Q13285). Kind of assay: SF1 (NR5A1) inverse agonists, counter-screen for LRH-1 inverse agonist project, cell-based, luminescence, high throughput (AID 651614; in the data active means inhibition above about 44%;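 further: cells cotransfected with StAR promoter reporter and SF1 expression vector; 0% = vehicle on cells with receptor and 100% = vehicle on cells lacking receptor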). The note with it: cell-based SF1 luciferase reporter, at 3.6 µM, stronger effect = higher value.
Chain of Steroidogenic factor 1 (Homo sapiens) (Q13285 whole entry, looked up, the tested form may be a part): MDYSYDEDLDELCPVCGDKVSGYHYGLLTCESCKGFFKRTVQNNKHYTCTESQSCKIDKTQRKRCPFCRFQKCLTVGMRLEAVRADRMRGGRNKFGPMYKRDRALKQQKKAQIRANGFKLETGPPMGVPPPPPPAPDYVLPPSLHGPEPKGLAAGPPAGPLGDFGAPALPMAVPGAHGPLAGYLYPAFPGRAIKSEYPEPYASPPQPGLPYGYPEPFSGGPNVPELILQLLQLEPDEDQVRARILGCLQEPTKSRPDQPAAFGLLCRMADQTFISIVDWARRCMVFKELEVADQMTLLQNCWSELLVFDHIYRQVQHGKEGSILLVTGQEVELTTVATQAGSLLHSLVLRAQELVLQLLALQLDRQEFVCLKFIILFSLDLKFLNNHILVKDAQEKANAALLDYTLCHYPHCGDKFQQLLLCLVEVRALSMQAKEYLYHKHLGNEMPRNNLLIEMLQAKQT
A short description of assay [4]: VP16 transactivation reporter inhibitors, counter-screen for LRH-1 inverse agonist project, cell-based, luminescence, high throughput (AID 651615; in the data active means inhibition above about 33%). The following applies: Gal4-VP16 luciferase reporter cells, at 3.6 µM, stronger effect = higher value.

Consider `C/C(CC1CC(C)(C)OC1=O)=N/Nc1nc(-c2ccccc2)cs1` (stereo not given), for which the inhibition in assay [1] was -5.65%; in assay [2], 47.3% (active); in assay [3], 54.3% (active); in assay [4] it was -29.5%.
For `Clc1ccc(COc2cccc(CNCc3ccncc3)c2)cc1` the same measures were 2.94%, 62.4% (active), 57.7% (active) and 26%.
For the compound `CCN(Cc1ccccc1)c1ccc(/C=N/NS(=O)(=O)c2ccc(C)c([N+](=O)[O-])c2)cc1`, the inhibition in assay [1] is 10.9%; in assay [2], 40.7%; in assay [3], 61.3% (active); in assay [4], 9.15%.
The corresponding values for `Cn1c(CN2CCN(c3cccc(Cl)c3)CC2)nc2ccccc21` are -11.3%, 23.1%, 36.9% and -12.9%.
For `COc1ccccc1N1CCN(C(=O)CSc2nc3ccccc3o2)CC1` the same measures were -10.2%, 30.2%, 35.1% and -19.8%.
With `CCOc1ccc(CCNC(=O)COC(=O)c2cccc(S(=O)(=O)N3CCCC3)c2)cc1OCC`, the inhibition is -4.16% in assay [1], 58.6% (active) in assay [2], 54.1% (active) in assay [3] and 9.86% in assay [4].
Turning to `O=C(CN1CCN(c2ccc([N+](=O)[O-])cc2)CC1)c1ccccc1`, the inhibition is 6.83% in assay [1], 60.3% (active) in assay [2], 48.5% (active) in assay [3] and 9.99% in assay [4].
On to `Cc1cccc(C)c1NC(=O)C(c1ccc(C(F)(F)F)cc1)n1c(=O)c(-c2cc3ccccc3[nH]2)nc2ccccc21` (stereo not given), for which the inhibition is 13.9% in assay [1], 23.7% in assay [2], 24.7% in assay [3] and 7.59% in assay [4].
For `Cc1c(Cl)cccc1NC(=O)CS(=O)(=O)c1ccccc1` the same measures were 13.4%, 55.1% (active), 55.5% (active) and -1.09%.
The corresponding values for `CCn1c(CN2CCN(c3ccc(Cl)cc3)CC2)nc2ccccc21` are 2.05%, 46% (active), 36.1% and 7.76%.
Turning to `CN1CC(=O)N(CC(=O)Nc2ccc(N3CCOCC3)cc2)C1=O`, the inhibition in assay [1] is 18.7%; in assay [2], 63.9% (active); in assay [3], 65.2% (active); in assay [4], -10.9%.
For `Cc1ccc(-n2c(SCC(=O)NCc3ccco3)nc3sc4c(c3c2=O)CC(C)(C)SC4)cc1` the same measures were 17.6%, 56.1% (active), 44.8% (active) and 6.61%.
The corresponding values for `NC(=S)N/N=C/c1ccc([N+](=O)[O-])cc1` are 6.27%, 42.7% (active), 39.8% and -3.22%.
The corresponding values for `COc1ccc(OC)c(CCNC(=O)Cn2nc(C)c3c(C)n(-c4ccc(C)cc4)nc3c2=O)c1` are 38.8% (active), 68% (active), 63.8% (active) and 52% (active).
Take `CC(=O)Nc1ccc(NC(=O)CSc2ccc(-c3ccco3)nn2)cc1`: the inhibition is 16.1% in assay [1], 49.4% (active) in assay [2], 44.7% (active) in assay [3] and -18.3% in assay [4].
For `Cn1c(SCC(=O)Nc2ccc3nc(SCC(=O)NC4CC4)sc3c2)nnc1-c1ccccc1` the same measures were 12.3%, 59.7% (active), 61.5% (active) and 2.96%.
For `CC(=O)Nc1cc(-c2ccccc2N(C)C)cn2c(-c3ccc(S(C)(=O)=O)cc3)cnc12` the same measures were 7.26%, 49.8% (active), 36.5% and -14.6%.
For `COCC1CCCN(C(=O)c2cc(COc3ccc4ncccc4c3)on2)C1` (stereo not given) the same measures were 30.9% (active), 58.5% (active), 64.1% (active) and 47.7% (active).
For the compound `CC(Nc1ncnc2ccccc12)c1ccccc1` (stereo not given), the inhibition in assay [1] was 20.9%; in assay [2] it was 60.2% (active); in assay [3], 67.9% (active); in assay [4], 53.7% (active).
For `O=C1CC(c2cccc([N+](=O)[O-])c2)c2ccc3ccccc3c2N1` (stereo not given) the same measures were 11.8%, 40.8%, 39.5% and 9.31%.
The corresponding values for `COc1ccc(C(=O)N/N=C(\c2ccccc2)c2ccccn2)cc1` are 76.4% (active), 80.3% (active), 84.9% (active) and 60.4% (active).
The corresponding values for `Cc1cc(C)c2c(C)c(C(=O)NCc3ccncc3)oc2c1` are 9.09%, 46.3% (active), 38.3% and 7.5%.
Regarding `CCOC(=O)C(C)Oc1cccc2c(=O)n(CC(=O)Nc3ccc(OCC)cc3)ccc12` (stereo not given), the inhibition in assay [1] was 4.74%; in assay [2], 60.1% (active); in assay [3], 58.8% (active); in assay [4], -11.2%.
The corresponding values for `c1ccc(-n2nnnc2-c2cccc3ccccc23)cc1` are 42% (active), 52.5% (active), 62.6% (active) and 23%.
For `CC[C@@H](C(=O)[C@@H](C)[C@@H](O)[C@H](C)[C@@H]1O[C@@H]([C@@H](CC)C(=O)O)CC[C@@H]1C)[C@H]1O[C@]2(C=C[C@@H](O)[C@]3(CC[C@@](C)([C@H]4CC[C@](O)(CC)[C@H](C)O4)O3)O2)[C@H](C)C[C@@H]1C` the same measures were 87% (active), 103% (active), 92.7% (active) and 92.3% (active).
